# Compound activity: PubChem, National Center for Advancing Translational Sciences (NCATS)
# The list is not random: actives were taken first. Their share in the collection is about 4.7%.
# TRHR PAM = TRH receptor (human) allosteric enhancement; P34981; TRHR cells, fluo-8 calcium fluorescence, EC20 TRH enhancement; enhancement, % at 2 µM; 360,000 compounds, 0.66% hits; in the data active means enhancement above about 30%; further: 0% is about no effect
#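 Enhancer read-out: after compound pinning and an initial kinetic agonist-mode read, an EC20 of TRH (10 nM final) was injected and fluo-8 calcium signal (Ex 480/Em 530) followed at 1 s/cycle for 100 cycles in TRHR-expressing cells.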
# D1 ag = agonists of human D1 dopamine receptor | HEK293 T-REx D1 cells, calcium flux, agonist mode | activation, % at 2 µM | 360,000 compounds, 1% hits; further: 0% is about no effect
# Target sequence (P21728 whole entry, looked up): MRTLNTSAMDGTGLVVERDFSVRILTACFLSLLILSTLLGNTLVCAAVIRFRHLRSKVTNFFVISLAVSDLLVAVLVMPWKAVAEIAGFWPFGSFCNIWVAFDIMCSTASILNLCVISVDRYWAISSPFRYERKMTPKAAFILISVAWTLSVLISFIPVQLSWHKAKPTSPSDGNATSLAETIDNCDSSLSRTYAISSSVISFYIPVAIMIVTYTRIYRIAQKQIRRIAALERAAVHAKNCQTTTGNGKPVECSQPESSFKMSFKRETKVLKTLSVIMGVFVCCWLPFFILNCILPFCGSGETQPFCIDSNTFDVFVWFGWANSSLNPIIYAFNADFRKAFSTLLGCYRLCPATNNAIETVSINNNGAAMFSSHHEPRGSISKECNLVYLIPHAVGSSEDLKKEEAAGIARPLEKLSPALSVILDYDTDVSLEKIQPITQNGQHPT
#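 Inducible HEK293 T-REx D1 cells, force-coupled to calcium signalling, were plated at 4000 cells/well with tetracycline and held overnight at 30 C. After no-wash calcium dye loading, compound-evoked calcium rise over 180 s flagged agonists.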
# TRHR agonist = activates the human TRH receptor; P34981; TRHR cells, calcium flux fluo-8, FDSS agonist mode; activation, % at 2 µM; 360,000 compounds, 0.18% hits; further: 0% is about no effect
#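 Agonist-mode FDSS calcium read (Ex 480/Em 530, 1 s cycles) in 1536-well TRHR cells with fluo-8 dye, after 10-cycle baseline and 23 nL compound addition; TRH at EC20 (10 nM final) added afterwards for the enhancer phase.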
# D1 antag = blocks dopamine activation of the human D1 receptor; P21728; HEK293 TREx D1 cells, calcium flux, dopamine EC80; hits give low values; activity change, negative = inhibition, % at 10 µM; 360,000 compounds, 3.2% hits; AID 504652; in the data active means activity change below about -30%; further: on the % scale 0 is the no-effect control and ±100 the full control effect
#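 Tetracycline-induced HEK293 Trex D1 cells, force-coupled to calcium, dye-loaded; compounds added and read 180 s, then EC80 dopamine added and calcium flux tracked kinetically another 180 s.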
# D1 PAM = enhances dopamine response at the human D1 receptor. P21728. HEK293 TREx D1 cells, calcium flux, dopamine EC20 potentiation. potentiation, % at 10 µM. 360,000 compounds, 0.036% hits. AID 504651; in the data active means potentiation above about 30%; further: 0% is about no effect
# * = called active by the depositor; x = no result given; ! = not confirmed by another sample. Unless noted, no stated cut-off is given here; in the data, active means activation above about 30%; inactive means the rest.
SMILES,TRHR PAM,D1 ag,TRHR agonist,D1 antag,D1 PAM
NC(=O)c1cc2ccccc2oc1=NCc1ccccc1,0,-1,0,11,-1
CCCCN(CC)C(=O)c1ccc2c(c1)NC(=O)c1ccccc1S2,-12,3,-1,-45*,0
Cc1ccc(NC(=O)NC2CC(=O)N(c3ccc4c(c3)OCCO4)C2)c(C)c1 (stereo not drawn),1,-1,0,-47*,-4
CCC(CC)C(=O)Nc1ccc(-c2cn3cccnc3n2)cc1,-5,0,1,-31*!,-4
COc1ccc(/C(C)=N/NC2=NCCN2)cc1Cl,6,2,2,-93*,-9
COC(=O)c1cc(NC(=O)Nc2ccc3snnc3c2)cc(C(=O)OC)c1,3,7,0,-13,-4
COCCCNCCOc1ccc(C(C)(C)c2ccccc2)cc1,-8,29,1,8,-2
COC(=O)c1c(SC)nc2ccccc2c1OCc1ccc(C)cc1C,-2,14,1,5,-2
CCOCC(=O)Nc1nnc(C2CCCCC2)s1,2,-2,0,-36*,-7
COc1ccc(-c2nn(C)c3sc(C(=O)N4CCOCC4)cc23)cc1OC,4,1,0,-60*,-3
CCN(CC)CCn1c(C)nc2ccccc21,-2,5,1,-10,-5
CCOC(=O)c1ccc(NC(=S)Nc2ccc(C)cc2)cc1,-4,2,0,1,10
COc1ccc(N(Cc2cccs2)C(=O)COc2cc(C)c(Cl)c(C)c2)cc1,2,18,3,-8,0
Cc1cccc(C(=O)NCC(c2ccc3c(c2)OCO3)N2CCOCC2)c1 (stereo not drawn),-4,1,0,6,-1
C=CCc1ccccc1OCC(O)CN1CCN(c2ccccc2F)CC1 (stereo not drawn),-4,7,1,-61*,-20
CCOC(=O)N1CCc2c(sc3c2c(=O)n(Cc2ccccc2)c(=O)n3CC(=O)Nc2ccccc2F)C1,-3,2,1,-4,-1
CC1CN(C(=O)CCC(=O)NCc2ccc(Cl)cc2)c2ccccc2O1 (stereo not drawn),1,5,-1,-83*,-19
Cc1ccc(C=Nc2ccccc2C(=O)Nc2ccccc2)cc1,6,0,0,-9,-4
COc1ccc(Cn2c(C)nc3ccc([N+](=O)[O-])cc3c2=O)cc1,-13,12,0,-30*,-6
Cn1c(-c2ccc(F)cc2)cnc1NCc1ccccc1,4,0,0,-9,-15
O=C(CSCc1ccc(Cl)cc1)Nc1ccccc1O,3,5,0,-8,0
COc1cc(C(=O)Nc2nonc2-c2ccc(Cl)cc2)cc(OC)c1OC,2,30*,8,14,3
CCSc1nnc(NC(=O)NCC(F)(F)F)s1,34*,1,0,-6,-4
O=C(Nc1ncc(Cc2ccc(SC(F)F)cc2)s1)c1ccc(OC(F)F)cc1,-4,35*,3,-16,-7
COC(=O)CNC(=O)C1CCN(c2nc(C)cc(C)n2)CC1,-5,7,0,5,-2
SMILES,TRHR PAM,D1 ag,TRHR agonist,D1 antag,D1 PAM
Cc1ccc(S(=O)(=O)N(C)CCCC(=O)Nc2ccc(C)cc2C)cc1,2,18,0,-52*,-2
COC(=O)c1scc(C)c1NC(=O)c1ccccc1F,18,1,-2,-37*,-4
CCc1ccccc1-n1c(SCC(=O)NC)nnc1-c1ccco1,1,10,-1,-37*,-1
COc1ccccc1NS(=O)(=O)c1cccc(NC(=O)Nc2ccc(Cl)cc2)c1,4,15,1,-16,-8
O=C(O)c1ccc(-n2c(/C=C/c3ccccc3)nc3ccccc3c2=O)cc1,-7,0,0,-5,12
Cc1c(C(=O)OCc2nc3ccsc3c(=O)[nH]2)oc2ccccc12,1,1,-1,5,-2
CC(=O)Nc1ccc(Cl)c(C(N)=O)c1,0,5,0,1,10
COc1ccc(-c2nc3sc(CCNS(=O)(=O)c4ccccc4)c(C)n3n2)cc1,1,14,0,x,-1
O=C(c1nnsc1S(=O)c1ccc(Cl)cc1)N1CCOCC1 (stereo not drawn),3,5,13,18,8
Cc1ccc(OCc2cc(C(=O)NCc3ccc(OC(F)(F)F)cc3)no2)cn1,2,52*,2,-27,2
Cc1ccc(Nc2cc(C)c3c(O)cccc3n2)cc1C,-1,35*,10,-49*,-18
N#C/C(=C\c1ccc(O)cc1)c1nc2ccccc2o1,-3,21,6,-18,-3
O=C(NCCc1ccc(C(F)(F)F)cc1)C1CCC(=O)N(CCCN2CCCC2=O)C1 (stereo not drawn),5,0,0,-40*,-9
Cc1ccc(C(=O)NCCCc2ccccc2)s1,5,-1,-1,21,15
CCN(CC)c1ccc2cc(-c3nc4ccccc4n3C)c(=O)oc2c1,31*,278*,144*,-15,-2
CCOc1ccc(OCc2ccc(C(=O)OCc3ccccn3)o2)cc1,1,32*,0,-23,-10
Cc1ccc(C)c(OCCn2cc(C(=O)O)c3ccccc32)c1,-4,4,0,-40*,-11
COc1ccc(NC(=O)c2oc3ccc(S(=O)(=O)N4CCC5(CC4)OCCO5)cc3c2C)cc1Cl,7,-2,1,-28,-3
CC(C)(C)c1ccc(NC(=O)c2ccsc2)cc1,-4,-1,0,-31*,-4
C/C(=N\NC(=O)c1cc(C)nc2ccccc12)c1cccs1,-14,-1,0,-5,-2
Cc1ccc2c(c1)N(CC(=O)Nc1ccccc1F)C(=O)CO2,1,10,1,-2,0
Cc1ccc(C(=O)NC2CC3CCC(C2)N3Cc2ccco2)cc1 (stereo not drawn),4,0,0,-70*,-28
COc1ccc(Cn2cc(S(=O)(=O)c3ccc(Cl)cc3)c(=O)c3cc4c(cc32)OCO4)cc1,17,0,0,-42*,0
Cc1cccc2sc(N(Cc3cccnc3)C(=O)C3CCCCC3)nc12,-2,4,0,x,0
CC(=O)c1ccc(N2CCN(C(=O)NCc3noc4ccc(C)cc34)CC2)cc1,-6,0,0,-16,-6
Cc1ccc(-c2nnn(CC(=O)Nc3nnc(C(C)C)s3)n2)cc1,-1,2,0,-4,2
